From PubChem BioAssay (EPA / NIEHS) come the findings set out here.

Molecules are shown by their SMILES. Where “and” joins values, the source holds several entries; their conditions need not be identical. Identical values can stand only once. Calls of active or inactive are those of the source. How the source made its calls: active means hit-call score of the fitted dose curve at least 0.9, where 1 is the maximum; inactive means score below 0.9.

Chain of Paired box protein Pax-6 (Homo sapiens) (P26367 whole entry, looked up): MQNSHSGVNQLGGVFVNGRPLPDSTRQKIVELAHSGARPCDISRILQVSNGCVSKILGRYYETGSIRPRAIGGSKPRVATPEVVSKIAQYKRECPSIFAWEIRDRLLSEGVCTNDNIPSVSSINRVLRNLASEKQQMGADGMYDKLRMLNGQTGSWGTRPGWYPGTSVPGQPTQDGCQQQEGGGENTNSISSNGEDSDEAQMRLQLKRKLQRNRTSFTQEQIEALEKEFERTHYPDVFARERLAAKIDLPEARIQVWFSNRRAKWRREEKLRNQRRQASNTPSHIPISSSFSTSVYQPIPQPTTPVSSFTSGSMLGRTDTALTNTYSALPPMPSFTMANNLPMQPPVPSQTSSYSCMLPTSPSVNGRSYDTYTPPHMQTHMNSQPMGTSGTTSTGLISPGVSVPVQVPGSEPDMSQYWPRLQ

The assay has as its target Paired box protein Pax-6 (Homo sapiens) (UniProt P26367). In words: ATG_Pax6_CIS: Attagene CIS-FACTORIAL HepG2 Assay for human Paired Box 6 (PAX6) (AID 2282956). The settings on record: HepG2 CIS-FACTORIAL PAX6 reporter transcription, RNA readout; actives raise or lower the signal. The method, then: ATG_CIS is a cell-based, multiplexed-readout assay that uses HepG2, a human liver cell line, with measurements taken at 24 hours after chemical dosing in a 24-well plate.ATG_Pax6_CIS is one of 52 assay component(s) measured or calculated from the ATG_CIS assay. It is designed to make measurements of mRNA induction, a form of inducible reporter, as detected with fluorescence intensity signals by Reverse transcription polymerase chain reaction (RT-PCR) and Capillary electrophoresis technology.Data from the assay component ATG_Pax6_CIS was analyzed into 1 assay endpoint. This assay endpoint, ATG_Pax6_CIS, was analyzed with bidirectional fitting relative to DMSO as the negative control and baseline of activity. Using a type of inducible reporter, measures of mRNA for gain or loss-of-signal activity can be used to understand the reporter gene at the transcription factor-level as they relate to the gene PAX6. Furthermore, this assay endpoint can be referred to as a primary readout, because this assay has produced multiple assay endpoints where this one serves a reporter gene function. To generalize the intended target to other relatable targets, this assay endpoint is annotated to the dna binding intended target family, where the subfamily is paired box protein.
Human liver HepG2 cells are transiently transfected with multiple reporter transcription units (MRTUs) in 6-well plates using FuGene 6 reagent (Roche; 3 ml FuGene/1 mg DNA). The MRTU constructs are regulated by a cis-regulating element (promoter). […] A major difference between the CIS and TRANS system is that in CIS activities of endogenous TFs are measured, whereas the TRANS assay evaluates changes in activities of exogenous, chimeric NR-Gal4 proteins. […] At the end of 24 hour incubation, total RNA was isolated using TriZol reagent (Invitrogen). The isolated RNA is then reverse-transcribed using oligo(dT) primer and Mo-MLV reverse transcriptase (Invitrogen) with DNAse I (Ambion) treatment for 30 min. The one-tenth of the produced cDNA was amplified by PCR using Taq DNA polymerase (Invitrogen) and two reporter sequence-specific primers. The PCR products were fluorescently labeled by primer extension with 6-arboxyfluorescein (6-FAM) 5'-labeled reporter sequence-specific primer (2 min at 95 C, 20 s at 68 C and 10 min at 72 C) and these products were digested with 5U of HpaI (New England Biolabs) for 2h at 37 C. The fragments were purified using Qiaquick PCR columns (Qiagen), analyzed on an ABI 3130xL genetic analyzer (Applied Biosystems) with peak positions identified by using a set of X-rhodamine (ROX)-labeled MapMarker1000 molecular weight standards (BioVentures). The raw capillary electrophoresis data was processed using Attagraph software (Attagene).
With `O=C(CC(=O)C(F)(F)C(F)(F)C(F)(F)F)c1cccs1`, the outcome was inactive. On the same count and under the same terms, with `Oc1cccc2c(O)cccc12` the entry was “inactive”.

On to `Nc1ccn([C@@H]2O[C@H](CO)[C@@H](O)C2O)c(=O)n1` (stereo not given in full), for which the outcome was inactive.

In the case of `NC(=NCCCCCCN=C(N)/N=C(\N)Nc1ccc(Cl)cc1)/N=C(\N)Nc1ccc(Cl)cc1`, the result was inactive. On to `O=S(=O)(O)c1ccc2cc(O)ccc2c1`, for which the result was inactive. Same read-out and setting: next, `CCCCCC(C)OC(=O)COc1ccc(Cl)c2cccnc12` (stereo not given): “inactive”; `CCOC(=O)c1nc(C(Cl)(Cl)Cl)n(-c2ccc(Cl)cc2Cl)n1`: “inactive”. On the same count and under the same terms, next, `CCc1ccccc1O`: “inactive”; `CCOC=C(C(=O)OCC)C(=O)OCC`: “inactive”; `CC1CCC(CO)CC1` (stereo not given): “inactive”. For the compound `CC(C)CCOCCC(C)C`, the compound was called inactive. `CN(C)CCOC(c1ccccc1)c1ccccc1`: the call was inactive. Regarding `C[N+](C)(CCCNS(=O)(=O)CCC(F)(F)C(F)(F)C(F)(F)C(F)(F)C(F)(F)C(F)(F)F)CC(=O)[O-]`, the compound was classed as inactive. The same measure, in the same setting: next, `CCCCC(CC)C(=O)OCCOCCOCCOCCOC(=O)C(CC)CCCC` (stereo not given): “inactive”; `O=C1C=CC(=O)N1c1cccc(N2C(=O)C=CC2=O)c1`: “inactive”. For `NCc1cccc(CN)c1`, the result was inactive.

On to `CCCCCCCCCCCCCC[n+]1ccccc1`, for which the AC50 is 11.1 µM (active). For `CC(=O)CC(C)C`, the compound was called inactive. Still for that read-out and setting: with `FC(F)(F)C(F)(F)C(F)(F)Br` the entry was “inactive”. Turning to `O=C1OC(=O)C(F)(F)C1(F)F`, the call was inactive.

As for `CC(O)COc1ccccc1` (stereo not given), the outcome was inactive. As for `C=CC(=O)OCC(CO)(COCC(COC(=O)C=C)(COC(=O)C=C)COC(=O)C=C)COC(=O)C=C`, the concentration at half-maximal activity (AC50) was 2.71 µM (active). `CCCCC(CC)C(=O)O` (stereo not given): the compound was classed as inactive. For the compound `Brc1ccc(Oc2ccc(Br)cc2Br)cc1`, the compound was called inactive. For `COC(=O)C(F)(F)C(F)(F)C(F)(F)F`, the result was inactive. As for `Cc1cc(C(=C2C=CC(=Nc3ccc(S(=O)(=O)O)cc3)C=C2)c2ccc(Nc3ccc(S(=O)(=O)O)cc3)cc2)cc(S(=O)(=O)O)c1N`, the result was inactive. On to `CCCCCCCCCCCC[N+](C)(C)CCCCCCCCCCCC`, for which the result was inactive. In the case of `NCCN`, the result was inactive. In the case of `FC(OC(F)(F)C(F)(F)C(F)(F)F)C(F)(F)F` (stereo not given), the compound was called inactive. On to `CN(C)c1ccc(C(=C2C=CC(=[N+](C)C)C=C2)c2ccccc2)cc1`, for which the half-maximal activity concentration (AC50) is 1.43 µM (active) and 1.44 µM (active). As for `O=C1NS(=O)(=O)c2ccccc21`, the compound was called inactive. Same read-out and setting: next, `O=C(c1ccccc1)c1ccccc1`: “inactive”; `CCCCCCCC(OC)OC`: “inactive”. On the same count and under the same terms, next, `CC(=O)Nc1ccc(S(N)(=O)=O)cc1`: “inactive”. Regarding `C[C@]12CC[C@@H]3c4ccc(O)cc4CC[C@H]3[C@@H]1C[C@@H](O)[C@@H]2O`, the result was inactive.

With `CCCCCCCCCCCC(=O)NCCCN(C)C`, the AC50 was 19.6 µM (active). For `CCCCCCCCCCCCOC(=O)c1cc(O)c(O)c(O)c1`, the outcome was inactive. Still for that read-out and setting: next, `CC(C)(C)C1CCCCC1O` (stereo not given): “inactive”; `NS(=O)(=O)O`: “inactive”; `CC[N+](CC)(CC)Cc1ccccc1`: “inactive”.
